Data published in PubChem BioAssay AID1159580 (chemical genetic matrix, 2015).
About 2,000 (36%) of roughly 5,500 compounds were called active. Not shown: some 18% with an inconclusive outcome. The list shows a part of the results. Unmarked numbers belong to inactive results. No stated cut-off is given here; in the data, active means normalized growth mostly below about 0.91 (no sharp cut-off); inconclusive means no clear call, values can overlap the other calls; inactive means mostly above about 0.92.

Test: chemical genetic growth profiling, strain panel (AID 1159580);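 further: tested at 20 µM; growth read once vehicle control cultures reached saturation at 30 °C; 1 = growth at the plate median or of vehicle wells; lower values mean less growth of the strain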
Details: growth OD

## Nc1c2ccccc2nc2ccccc12
S. cerevisiae deletion strains, locus YJR075W, strain HOC1, hits give low values
  normalized growth: 0.646 (active)
S. cerevisiae deletion strains, locus YKL009W, strain mrt4, hits give low values
  normalized growth: 0.909
S. cerevisiae deletion strains, locus YKL068W, hits give low values
  normalized growth: 0.988
S. cerevisiae deletion strains, locus YKL085W, strain MDH1 (second series), hits give low values
  normalized growth: 0.872 (active)
S. cerevisiae deletion strains, locus YKL085W, strain MDH1, hits give low values
  normalized growth: 0.872 (active)
S. cerevisiae deletion strains, locus YKL160W, strain elf1, hits give low values
  normalized growth: 0.562 (active)
S. cerevisiae deletion strains, locus YKL190W, strain CNB1, hits give low values
  normalized growth: 0.64 (active)
S. cerevisiae deletion strains, locus YKR001C, strain vps1, hits give low values
  normalized growth: 0.481 (active)
S. cerevisiae deletion strains, locus YKR026C, strain gcn3, hits give low values
  normalized growth: 0.968
S. cerevisiae deletion strains, locus YKR091W, strain srl3, hits give low values
  normalized growth: 0.925 (active)
S. cerevisiae deletion strains, locus YLL001W, strain dnm1, hits give low values
  normalized growth: 0.476 (active)
S. cerevisiae deletion strains, locus YLL026W, hits give low values
  normalized growth: 0.555 (active)
S. cerevisiae deletion strains, locus YLL041C, strain sdh2, hits give low values
  normalized growth: 0.784 (active)
S. cerevisiae deletion strains, locus YLR027C, strain aat2, hits give low values
  normalized growth: 0.453 (active)
S. cerevisiae deletion strains, locus YLR039C, strain RIC1, hits give low values
  normalized growth: 0.99
S. cerevisiae deletion strains, locus YLR058C, strain SHM2, hits give low values
  normalized growth: 0.613 (active)
S. cerevisiae deletion strains, locus YLR102C, strain apc9, hits give low values
  normalized growth: 0.823 (active)
S. cerevisiae deletion strains, locus YLR113W, strain HOG1, hits give low values
  normalized growth: 0.979
S. cerevisiae deletion strains, locus YLR221C, strain rsa3, hits give low values
  normalized growth: 0.516 (active)
S. cerevisiae deletion strains, locus YLR258W, strain gsy2, hits give low values
  normalized growth: 0.53 (active)
S. cerevisiae deletion strains, locus YLR262C, strain YPT6 (second series), hits give low values
  normalized growth: 0.843 (active)
S. cerevisiae deletion strains, locus YLR262C, strain YPT6, hits give low values
  normalized growth: 0.915
S. cerevisiae deletion strains, locus YLR268W, strain sec22, hits give low values
  normalized growth: 0.515 (active)
S. cerevisiae deletion strains, locus YLR320W, strain mms22, hits give low values
  normalized growth: 0.565 (active)
S. cerevisiae deletion strains, locus YLR330W, strain CHS5, hits give low values
  normalized growth: 0.886 (active)
S. cerevisiae deletion strains, locus YLR342W, strain FKS1 (second series), hits give low values
  normalized growth: 0.713 (active)
S. cerevisiae deletion strains, locus YLR342W, strain FKS1, hits give low values
  normalized growth: 0.792 (active)
S. cerevisiae deletion strains, locus YLR357W, strain rsc2, hits give low values
  normalized growth: 1.2 [resistant] (active)
S. cerevisiae deletion strains, locus YLR370C, strain arc18, hits give low values
  normalized growth: 0.7 (active)
S. cerevisiae deletion strains, locus YLR371W, strain rom2, hits give low values
  normalized growth: 0.948
S. cerevisiae deletion strains, locus YLR384C, strain iki3, hits give low values
  normalized growth: 0.853 (active)
S. cerevisiae deletion strains, locus YLR418C, strain cdc73, hits give low values
  normalized growth: 0.689 (active)
S. cerevisiae deletion strains, locus YML016C, strain PPZ1, hits give low values
  normalized growth: 0.847 (active)
S. cerevisiae deletion strains, locus YML032C, strain rad52, hits give low values
  normalized growth: 0.314 (active)
S. cerevisiae deletion strains, locus YML120C, strain ndi1, hits give low values
  normalized growth: 0.582 (active)
S. cerevisiae deletion strains, locus YML124C, strain tub3, hits give low values
  normalized growth: 0.743 (active)
S. cerevisiae deletion strains, locus YMR058W, strain fet3, hits give low values
  normalized growth: 0.639 (active)
S. cerevisiae deletion strains, locus YMR078C, strain ctf18, hits give low values
  normalized growth: 0.763 (active)
S. cerevisiae deletion strains, locus YMR125W, strain sto1, hits give low values
  normalized growth: 0.919
S. cerevisiae deletion strains, locus YMR129W, hits give low values
  normalized growth: 0.693 (active)
S. cerevisiae deletion strains, locus YMR205C, strain PFK2, hits give low values
  normalized growth: 0.634 (active)
S. cerevisiae deletion strains, locus YMR223W, strain ubp8, hits give low values
  normalized growth: 0.557 (active)
S. cerevisiae deletion strains, locus YMR231W, strain pep5, hits give low values
  normalized growth: 0.985
S. cerevisiae deletion strains, locus YMR263W, strain SAP30, hits give low values
  normalized growth: 0.767 (active)
S. cerevisiae deletion strains, locus YMR307W, strain GAS1, hits give low values
  normalized growth: 1.13
S. cerevisiae deletion strains, locus YNL067W, strain RPL9B, hits give low values
  normalized growth: 0.606 (active)
S. cerevisiae deletion strains, locus YNL071W, strain lat1, hits give low values
  normalized growth: 0.977
S. cerevisiae deletion strains, locus YNL128W, strain TEP1, hits give low values
  normalized growth: 0.733 (active)
S. cerevisiae deletion strains, locus YNL153C, strain GIM3, hits give low values
  normalized growth: 0.713 (active)
S. cerevisiae deletion strains, locus YNL183C, strain NPR1, hits give low values
  normalized growth: 0.771 (active)
S. cerevisiae deletion strains, locus YNL209W, strain ssb2, hits give low values
  normalized growth: 0.663 (active)
S. cerevisiae deletion strains, locus YNL233W, strain BNI4, hits give low values
  normalized growth: 0.74 (active)
S. cerevisiae deletion strains, locus YNL248C, strain rpa49, hits give low values
  normalized growth: 0.445 (active)
S. cerevisiae deletion strains, locus YNL250W, strain rad50, hits give low values
  normalized growth: 0.78 (active)
S. cerevisiae deletion strains, locus YNL271C, strain bni1, hits give low values
  normalized growth: 0.87 (active)
S. cerevisiae deletion strains, locus YNL298W, strain CLA4, hits give low values
  normalized growth: 0.847 (active)
S. cerevisiae deletion strains, locus YNL307C, strain MCK1, hits give low values
  normalized growth: 0.715 (active)
S. cerevisiae deletion strains, locus YNL322C, strain KRE1 (second series), hits give low values
  normalized growth: 0.981
S. cerevisiae deletion strains, locus YNL322C, strain KRE1, hits give low values
  normalized growth: 0.698 (active)
S. cerevisiae deletion strains, locus YNR049C, strain mso1, hits give low values
  normalized growth: 0.672 (active)
S. cerevisiae deletion strains, locus YNR052C, strain pop2, hits give low values
  normalized growth: 0.778 (active)
S. cerevisiae deletion strains, locus YOL006C, strain TOP1, hits give low values
  normalized growth: 0.67
S. cerevisiae deletion strains, locus YOL012C, strain htz1
  normalized growth: 2.35 [resistant] (active)
S. cerevisiae deletion strains, locus YOL147C, strain pex11, hits give low values
  normalized growth: 0.661 (active)
S. cerevisiae deletion strains, locus YOR001W, strain rrp6, hits give low values
  normalized growth: 0.309 (active)
S. cerevisiae deletion strains, locus YOR061W, strain CKA2, hits give low values
  normalized growth: 0.824 (active)
S. cerevisiae deletion strains, locus YOR069W, strain VPS5, hits give low values
  normalized growth: 0.811 (active)
S. cerevisiae deletion strains, locus YOR070C, strain gyp1, hits give low values
  normalized growth: 0.625 (active)
S. cerevisiae deletion strains, locus YOR080W, strain dia2, hits give low values
  normalized growth: 0.783 (active)
S. cerevisiae deletion strains, locus YOR083W, strain WHI5, hits give low values
  normalized growth: 0.501 (active)
S. cerevisiae deletion strains, locus YOR106W, strain vam3, hits give low values
  normalized growth: 0.445 (active)
S. cerevisiae deletion strains, locus YOR136W, strain idh2, hits give low values
  normalized growth: 0.805 (active)
S. cerevisiae deletion strains, locus YOR144C, strain elg1, hits give low values
  normalized growth: 0.752 (active)
S. cerevisiae deletion strains, locus YOR184W, strain ser1, hits give low values
  normalized growth: 0.41 (active)
S. cerevisiae deletion strains, locus YOR231W, strain MKK1, hits give low values
  normalized growth: 0.67 (active)
S. cerevisiae deletion strains, locus YOR265W, strain rbl2, hits give low values
  normalized growth: 0.706 (active)
S. cerevisiae deletion strains, locus YOR270C, strain vph1, hits give low values
  normalized growth: 0.599 (active)
S. cerevisiae deletion strains, locus YOR290C, strain snf2, hits give low values
  normalized growth: 0.371 (active)
S. cerevisiae deletion strains, locus YOR316C, strain cot1, hits give low values
  normalized growth: 0.808 (active)
S. cerevisiae deletion strains, locus YPL051W, strain arl3, hits give low values
  normalized growth: 0.696 (active)
S. cerevisiae deletion strains, locus YPL055C, strain LGE1, hits give low values
  normalized growth: 0.659 (active)
S. cerevisiae deletion strains, locus YPL078C, strain atp4, hits give low values
  normalized growth: 0.674 (active)
S. cerevisiae deletion strains, locus YPL106C, strain sse1, hits give low values
  normalized growth: 0.781 (active)
S. cerevisiae deletion strains, locus YPL240C, strain hsp82, hits give low values
  normalized growth: 0.8 (active)
S. cerevisiae deletion strains, locus YPL241C, strain CIN2, hits give low values
  normalized growth: 0.837 (active)
S. cerevisiae deletion strains, locus YPL256C, strain CLN2, hits give low values
  normalized growth: 0.778 (active)
S. cerevisiae deletion strains, locus YPR119W, strain clb2, hits give low values
  normalized growth: 0.862 (active)
S. cerevisiae deletion strains, locus YPR141C, strain kar3, hits give low values
  normalized growth: 1.02
S. cerevisiae deletion strains, locus YPR163C, strain tif3, hits give low values
  normalized growth: 0.974
S. cerevisiae deletion strains, locus YPR167C, strain met16, hits give low values
  normalized growth: 0.758 (active)
S. cerevisiae deletion strains, strain wtn01, hits give low values
  normalized growth: 0.42 (active)
S. cerevisiae strains, strain wild type, hits give low values
  normalized growth: 0.601 (active)
